Molecules are shown by their SMILES. Screen size: about 290,000 compounds; about 3,500 (1.2%) were called active.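 How the source made its calls: active means inhibition above the campaign mean inhibition over all tested compounds plus 3 SD (cut at about 28% in these data); inactive means the rest.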 The entries come from a sample that favours actives as a whole.

In the experiment the test system is M18 aspartyl aminopeptidase (Plasmodium falciparum 3D7). Briefly: PfM18AAP inhibitors, malaria aminopeptidase, primary screen, biochemical, QFRET, recombinant enzyme (AID 1822).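 Further: 0% = plate median of test compound wells and 100% = 2 mM ZnCl2.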 Conditions: H-Glu-NHMec fluorogenic cleavage, at 7.35 µM, hits give high values.
Broadly, the inhibition is the drop in the measured response relative to a control, in per cent. For the compound `CN(C(=O)CSc1nnc(-c2n[nH]c3ccccc23)o1)c1ccccc1`, the inhibition was -5.28% (inactive).

Turning to `O=C(Nc1ccccc1)Nc1nc2ccccc2s1`, the inhibition was -14.5% (inactive).

Regarding `Cn1c2ccc(F)cc2c2nnc(NN)nc21`, the inhibition was 30.3% (active).

Regarding `O=C(COc1ccccc1Cl)Nn1cnnc1`, the inhibition is 31% (active).

Consider `Cc1cc(OC(=O)c2ccccc2Cl)ccc1N1C(=O)CCC1=O`, for which the inhibition is 3.74% (inactive).

For the compound `CC(=O)Nc1cccc(C(=O)Nc2nc(C)cs2)c1`, the inhibition is -10.2% (inactive).

Regarding `CN(C)c1ccc(CNC(=O)CN2C(=O)COc3ccc(S(=O)(=O)N4CCCC4)cc32)cc1`, the inhibition is 4.42% (inactive).

For the compound `COc1cccc(CN2CCN(Cc3ccc4cccc(F)c4n3)CC2CCO)c1` (configuration not stated), the inhibition was 2.05% (inactive).

Regarding `Cc1c(OC(C)C(=O)NCC2CCC(C(=O)O)CC2)ccc2c1oc(=O)c1ccccc12` (configuration not stated), the inhibition was 5.1% (inactive).

Regarding `O=C(Nc1ccccc1Cl)Nn1cnnc1`, the inhibition is 77.6% (active).

With `Cc1nc2ccccc2c(=O)n1Cc1ccc([N+](=O)[O-])cc1`, the inhibition is -5.86% (inactive).

Regarding `CC(C)c1ccc(NC(=S)NC2CC3C=CC2C3)cc1` (configuration not stated), the inhibition was -6.48% (inactive).

With `COc1ccc(Nc2cc(Sc3ccc(OC)cc3)ncn2)cc1`, the inhibition was 2.95% (inactive).

Take `COc1cc(CNCc2ccc3c(c2)OCO3)c([N+](=O)[O-])cc1OC`: the inhibition is 13.5% (inactive).

As for `O=C(Cn1nc([N+](=O)[O-])nc1Br)NC1CCCCC1`, the inhibition was 0.92% (inactive).

`NS(=O)(=O)c1ccc(Nc2nc(-c3ccccc3)cs2)cc1`: the inhibition was 2.74% (inactive).

For `COc1ccc2c(c1)C(C)=CC(C)(C)N2C(=O)Nc1ccccc1`, the inhibition is 34.2% (active).

Take `CN(CCC1CCOCC1)C(=O)CC1C(=O)NCCN1Cc1cccc(F)c1` (configuration not stated): the inhibition was 6.55% (inactive).

On to `Cc1ccc(-c2ccc(/C=C(\C#N)C(N)=S)o2)c([N+](=O)[O-])c1`, for which the inhibition is 34% (active).

As to `CC(=O)Nc1ccc(S(=O)(=O)Oc2ccc(Br)cc2C(=S)N2CCOCC2)cc1`, the inhibition was 20.7% (inactive).

As for `COc1cccc(C2Nc3cccc4cccc(c34)N2)c1`, the inhibition is -7.19% (inactive).

For the compound `CN(C)/C=C1/C(=O)Nc2ccccc21`, the inhibition was 7.19% (inactive).

As for `COC(=O)c1c(NC(=O)C2CC(C)=C(C)CC2C(=O)O)sc2c1CCCCC2` (configuration not stated), the inhibition is -0.05% (inactive).

Take `S=c1[nH]nc(-c2ccco2)n1/N=C/c1ccc(Br)s1`: the inhibition is 28% (active).

On to `CC(C)c1ccc(NC(=O)[C@@H](NC(=O)N2CC(=O)Nc3ccccc32)C(C)C)cc1`, for which the inhibition is -1.48% (inactive).

For `Cc1ccc(-n2c(C)cc(/C=C(\C#N)C(=O)NCC3CCCO3)c2C)cc1` (configuration not stated), the inhibition was -10.2% (inactive).

Regarding `COc1cccc(N(C(=O)CNC(=O)c2ccco2)C(C(=O)NC2CCCCC2)c2cccnc2)c1` (configuration not stated), the inhibition was 9.7% (inactive).

For `CC1(C(=O)N/N=C/c2cc3c(cc2Br)OCO3)CC1(Br)Br` (configuration not stated), the inhibition is 7.28% (inactive).

On to `Cc1ccnc(N2CCCC(C(=O)NC3CC3)C2)n1` (configuration not stated), for which the inhibition was 0.97% (inactive).

Take `CC(=O)N1c2ccc(S(=O)(=O)NCCC(=O)N(C)C3CCCCC3)cc2CC1C` (configuration not stated): the inhibition was 0.68% (inactive).

In the case of `CCOc1cc(NC(=O)c2cnccn2)c(OCC)cc1NC(=O)c1ccc(C)cc1`, the inhibition is 5.95% (inactive).

On to `O=C(N/C(=C\c1ccc([N+](=O)[O-])cc1)C(=O)N1CCOCC1)c1cccc(Br)c1`, for which the inhibition is 0.07% (inactive).

Consider `CC(=O)c1c(C)n(-c2ccc(C)cc2)c2ccc(O)cc12`, for which the inhibition is -3.09% (inactive).

Turning to `Cc1cc(C)c([N+](=O)[O-])cc1-c1ccc(/C=N/NC(=O)c2nonc2N)o1`, the inhibition was 4.59% (inactive).

As for `O=C(NNC(=O)C1CCCC1)c1ccc(F)cc1`, the inhibition is 3.26% (inactive).

On to `Cc1ccc(C)c(NC(=O)NNC(=O)c2ccc3ccccc3c2O)c1`, for which the inhibition was 41% (active).

`CC(=O)NS(=O)(=O)c1ccc2c(c1)Cc1cc(S(=O)(=O)NC(C)=O)ccc1-2`: the inhibition was 10.3% (inactive).

On to `O=CN1CCN(C(=O)c2ccc(Br)o2)CC1`, for which the inhibition was -0.01% (inactive).

As for `Cc1cccc(C(=O)Nc2ccc(C(=O)N/N=C/c3cccc(C)n3)cc2)c1`, the inhibition was -3.2% (inactive).

As to `O=C(CSc1nccc(=O)[nH]1)Nc1ccc(N2CCOCC2)c(Cl)c1`, the inhibition was 2.24% (inactive).

On to `CC(=O)N1c2ccc(S(=O)(=O)N3CCC(C(=O)NC4CCCCC4C)CC3)cc2CC1C` (configuration not stated), for which the inhibition is 17.8% (inactive).

As to `COc1cc(/C=N/O)ccc1OCc1ccc([N+](=O)[O-])cc1`, the inhibition is 2.23% (inactive).

Turning to `CC(=O)c1c(-c2ccccc2)c2ccccc2[nH]c1=O`, the inhibition is -2.54% (inactive).

With `COc1cccc2sc(NNC(=O)c3nc4ccccc4s3)nc12`, the inhibition was 30.1% (active).

With `O=c1[nH]n(-c2ccc([N+](=O)[O-])cc2)c(=O)c2ccccc12`, the inhibition was 34.9% (active).

`O=C(CN1CCN(c2ccccc2)CC1)Nc1ccc(F)cc1`: the inhibition was -1.61% (inactive).

For `O=C1c2ccccc2C(=O)N1CCOc1ccc(F)cc1`, the inhibition is -6.45% (inactive).

Consider `Cc1onc(C(=O)NN)c1-c1csc(COc2ccccc2)n1`, for which the inhibition is -8.62% (inactive).

Turning to `Cc1c(CN2CC[C@@H](N3CCN(c4ccccn4)CC3)[C@H](O)C2)[nH]c2ccc(F)cc12`, the inhibition was 9.87% (inactive).

Consider `Cc1ccccc1Nc1nc(-c2cccnc2)cs1`, for which the inhibition is 1.18% (inactive).

Regarding `CN(C)S(=O)(=O)c1ccc(N2CCCC2)c(C(=O)Nc2cccc(F)c2)c1`, the inhibition was -1.31% (inactive).

For the compound `O=C(O)CCn1c(O)c(C=C2N=c3ccccc3=N2)sc1=S`, the inhibition was 37.6% (active).

As for `O=c1[nH]c2ccccc2n2c(-c3ccccc3)nnc12`, the inhibition was 33.2% (active).

With `Cc1nccn1CC(=O)N/N=C/c1ccc(O)c(O)c1`, the inhibition was 59.7% (active).

`Cc1ccc2c(c1)c1ncnc(N3CCc4ccccc4C3)c1n2C`: the inhibition was -0.51% (inactive).

Take `Cc1cc(NC(=O)CCC(=O)N(CC(=O)NCC2CCCO2)c2ccccc2)no1` (configuration not stated): the inhibition is -2.56% (inactive).

For the compound `Cc1onc(C(=O)Nc2ccc3c(c2)OCO3)c1[N+](=O)[O-]`, the inhibition is -1.41% (inactive).

Consider `CC1CCN(C(=O)C2CCN(S(=O)(=O)N3CCC4(CC3)OCCO4)CC2)CC1`, for which the inhibition is -6.53% (inactive).

For `CCOc1ccccc1NC(=O)NC1CCCCCCC1`, the inhibition is -2.13% (inactive).

Turning to `COc1ccc(S(=O)(=O)Nc2ccc(S(=O)(=O)N3CCCCC3)cc2)cc1OC`, the inhibition was 4.79% (inactive).

Turning to `Cc1nnc(SCC(=O)Nn2cnnc2)s1`, the inhibition is 41.6% (active).

For the compound `O=C(Nc1ccc(F)cc1)C1CCCN(S(=O)(=O)c2ccc(-n3cnnn3)cc2)C1` (configuration not stated), the inhibition is -11.3% (inactive).

Turning to `CCCc1cc(=O)n2[nH]c(C)c(-c3ccc(Cl)cc3)c2n1`, the inhibition is -3.86% (inactive).

With `CC(C)c1c(C(=O)N/N=C/c2ccccc2C(=O)O)nnn1-c1nonc1N`, the inhibition is 2.33% (inactive).

Regarding `CN(C)c1ccnc2sc(C(=O)c3ccccc3)c(N)c12`, the inhibition is 1.38% (inactive).

For the compound `CC1CCN(C(=O)c2ccc3c(=O)n4c(nc3c2)CCCCC4)CC1`, the inhibition was -5.35% (inactive).

On to `CCOc1ccccc1N1CCN(C(=S)Nc2ccc(S(N)(=O)=O)cc2)CC1`, for which the inhibition is 9.49% (inactive).

Turning to `Cc1ccc(Cc2cnc(NC(=O)/C(C#N)=C/c3ccc(-c4cccc([N+](=O)[O-])c4)o3)s2)cc1`, the inhibition was 1.04% (inactive).

In the case of `COc1ccc(C)cc1Nc1nc(C)nc2c1oc1ccccc12`, the inhibition was 2.6% (inactive).

Turning to `CCC(C)C(NC(=O)C1CCC(=O)N1C(=O)OCc1ccccc1)C(=O)NC(C(=O)N1CCCC1C(N)=O)C(C)CC` (configuration not stated), the inhibition was 1.63% (inactive).

As to `CCOC(=O)N1CCN(Cc2nc3cc(NC(=O)CC)ccc3n2CC)CC1`, the inhibition was -7.14% (inactive).

Regarding `Oc1ccc(/C=N/Nc2ccc(C(F)(F)F)cn2)cc1O`, the inhibition is 34.4% (active).

For `Oc1ccc(C2Nc3cccc4cccc(c34)N2)cc1`, the inhibition is 31.7% (active).

Turning to `Cc1cccc([C@@H]2[C@@H]3C(=O)N(C)C(=O)[C@@H]3[C@@H]3C(=O)Nc4ccccc4C(=O)N23)c1`, the inhibition was -3.83% (inactive).

Take `CN(CC(=O)NCCN1CCOCC1)S(=O)(=O)c1ccc(F)cc1`: the inhibition is -0.36% (inactive).

For the compound `CC1CC(C)CN(CCCNC(=O)c2csc3c2CCCCC3)C1` (configuration not stated), the inhibition is -10.4% (inactive).

On to `CCOc1ccccc1-c1cc(C(=O)N/N=C(\C)c2cccnc2)c2ccccc2n1`, for which the inhibition was 1.07% (inactive).

With `O=C(CSc1ncn[nH]1)NCc1ccc2c(c1)OCO2`, the inhibition is 5.91% (inactive).

Regarding `COc1ccc(C(=O)NC2CC(C)(C)Cc3c2cnn3-c2ccccc2)c(OC)c1` (configuration not stated), the inhibition was 0.86% (inactive).

Turning to `Cn1ncc(Br)c1C(=O)NC1CCCC1`, the inhibition was -2.67% (inactive).

Turning to `N#Cc1cccc(CSc2ncnc(N)n2)c1`, the inhibition is 3.53% (inactive).

Turning to `O=C(NC(=S)Nc1ccc(S(=O)(=O)N2CCOCC2)cc1)c1ccccc1[N+](=O)[O-]`, the inhibition was 2.44% (inactive).

`CC(C)CNC(=O)C(=O)Nc1ccc(N(C)C)cc1`: the inhibition is 5.25% (inactive).

As for `COc1ccc(NC(=O)c2sc3nc(C)nc(N4CCN(c5ccccn5)CC4)c3c2C)c(OC)c1`, the inhibition is -4.65% (inactive).

Consider `Cc1cc(C)nc(NNC2=CC(=O)CC(C)(C)C2)n1`, for which the inhibition is 42.9% (active).

As to `Cc1cc(F)ccc1NC(=S)NCCc1ccccc1`, the inhibition was -8.4% (inactive).

Consider `Cc1ccnc(-n2sc3ccccc3c2=O)n1`, for which the inhibition is 42% (active).

Turning to `Cc1[nH][nH]c(=O)c1N=Nc1ccccc1`, the inhibition is -5.94% (inactive).

As for `CCn1c2ccc(F)cc2c2nnc(SCCN3CCOCC3)nc21`, the inhibition was 10.1% (inactive).

`CCCc1cc(=O)oc2c(C)c(OCC(=O)N3CCC(C(=O)O)CC3)ccc12`: the inhibition is 5.91% (inactive).

As for `O=C(CC(n1cncn1)C(Cl)(Cl)Cl)c1ccc([N+](=O)[O-])cc1` (configuration not stated), the inhibition is 55.3% (active).

`COc1ccc(OCc2nnc3n2N=C(c2ccccc2)C(CC(=O)O)S3)cc1` (configuration not stated): the inhibition was 33.1% (active).

Turning to `COC(=O)c1c(NC(=O)CCCC(=O)O)sc2c1CCCCC2`, the inhibition is 29.6% (active).

On to `CCN(c1cccc(C)c1)S(=O)(=O)c1ccc(-c2coc(C)n2)cc1`, for which the inhibition was -0.79% (inactive).

In the case of `Cc1ccc2c(c1)N(CC(=O)N1CCOCC1)C(=O)CO2`, the inhibition is -1.57% (inactive).

In the case of `O=C(c1ccncc1)c1ccc([N+](=O)[O-])cc1`, the inhibition was -0.4% (inactive).

Consider `COc1ccc(OC)c(/C=N/NC(=O)CSc2nnc(C)n2-c2ccccc2)c1`, for which the inhibition was -0.06% (inactive).
